Assay results: a collection of fitness landscapes (doi:10.1016/j.celrep.2020.107928)
Over roughly 81,000 sequences, “one-hybrid fitness for binding NBS DNA” has its median near -0.1; the highest 2% begin near 0.36. The full list was thinned out, with the highest values kept by preference.

B1: Caulobacter ParB omega fusion; a variant is named by its letters at X, in order, B8GW30 (parent)
chain: MESVVVGEPGMSEGRRGLGRGLSALLGEVDAAPAQAPGEQLGGSREAPIEILQRNPDQPRRTFREEDLEDLSNSIREKGVLQPILVRPSPDTAGEYQIVAGERAWRAAQRAGLKTVPIMVRELDDLAVLEIGIIENVQRADLNVLEEALSYKVLMEKFERTQENIAQTIGKSXSHVANXMRLLXLPDEVQSYLVSGELTAXHARAIAAAADPVALAKQIIEGGLSVRETEALARKAPNLSAGKSKGGRPPRVKDTDTQALESDLSSVLGLDVSIDHRGSTGTLTITYATLEQLDDLCNRLTRGI

Variants of: B1
Assay: one-hybrid fitness for binding NBS DNA (the Noc-binding site; scaled: cognate 1, non-cognate 0); higher = stronger binding
Conditions: with NBS DNA site
Outline: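 Selection: bacterial one-hybrid in E. coli USO, HIS3 reporter with the site 19 bp from the promoter, 48 hours at 37°C on M9-minus-histidine plus 0.1 mM IPTG and 5 mM 3-AT. Libraries were Caulobacter ParB with four randomised specificity codons, sequenced on Illumina before and after selection. Fitness is the rescaled log change in variant-to-wild-type read ratio, anchored to the cognate and non-cognate sites.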

| Variant | one-hybrid fitness for binding NBS DNA |
| --- | --- |
| TPVD | ≤ 0.2 |
| FWLS | ≤ 0.2 |
| STAF | ≤ 0.2 |
| DGKR | ≤ 0.2 |
| RSDQ | ≤ 0.2 |
| NRPR | ≤ 0.2 |
| VFEC | ≤ 0.2 |
| SCLN | ≤ 0.2 |
| QRST | 0.772 |
| QFST | ≤ 0.2 |
| DRQT | ≤ 0.2 |
| QIQT | 0.283 |
| NRST | ≤ 0.2 |
| QRQT | 0.755 |
| TYAY | ≤ 0.2 |
| MPCT | ≤ 0.2 |
| SIMW | ≤ 0.2 |
| VASM | ≤ 0.2 |
| GSLP | ≤ 0.2 |
| QIIS | ≤ 0.2 |
| QIRS | 0.539 |
| QIRD | ≤ 0.2 |
| QIYS | 0.27 |
| QIRH | 0.44 |
| QIRP | ≤ 0.2 |

| Variant | one-hybrid fitness for binding NBS DNA |
| --- | --- |
| RWRF | ≤ 0.2 |
| LTWA | ≤ 0.2 |
| KKKG | ≤ 0.2 |
| AEER | ≤ 0.2 |
| QWKT | 0.25 |
| QAVT | 0.296 |
| QAKT | 0.692 |
| QCKT | 0.778 |
| QIKT | 0.574 |
| QPKT | 0.201 |
| QIVT | 0.236 |
| QLVT | 0.276 |
| QLKT | 0.673 |
| LDLK | ≤ 0.2 |
| AVEL | ≤ 0.2 |
| SLSN | ≤ 0.2 |
| QEKT | ≤ 0.2 |
| QFKT | 0.388 |
| QHVT | 0.327 |
| QSVT | 0.328 |
| QSKT | 0.699 |
| QFVT | ≤ 0.2 |
| QHKT | 0.732 |
| QFYT | ≤ 0.2 |
| QHIT | 0.349 |

| Variant | one-hybrid fitness for binding NBS DNA |
| --- | --- |
| WSSW | ≤ 0.2 |
| LFHV | ≤ 0.2 |
| YELS | ≤ 0.2 |
| IALF | ≤ 0.2 |
| ESMD | ≤ 0.2 |
| RSFQ | ≤ 0.2 |
| RRDH | 0.371 |
| RCNN | ≤ 0.2 |
| RRNP | ≤ 0.2 |
| RRNH | 0.63 |
| RRNN | 0.493 |
| RRDN | ≤ 0.2 |
| RCDH | ≤ 0.2 |
| RRND | ≤ 0.2 |
| ANST | ≤ 0.2 |
| CRRH | ≤ 0.2 |
| RNTT | 0.215 |
| DAPG | ≤ 0.2 |
| GCTC | ≤ 0.2 |
| QTHI | 0.228 |
| QNEM | ≤ 0.2 |
| WTRW | ≤ 0.2 |
| TLWY | ≤ 0.2 |
| RRAT | 0.782 |
| RRFQ | 0.267 |

| Variant | one-hybrid fitness for binding NBS DNA |
| --- | --- |
| RRAF | ≤ 0.2 |
| RRFT | 0.777 |
| RRAC | 0.328 |
| RRFG | 0.279 |
| SIPE | ≤ 0.2 |
| IQKV | ≤ 0.2 |
| PDCE | ≤ 0.2 |
| FSMS | ≤ 0.2 |
| QQDF | ≤ 0.2 |
| QQNN | 0.231 |
| QQDT | 0.428 |
| QQNP | ≤ 0.2 |
| QQNT | 0.596 |
| KQDT | ≤ 0.2 |
| VNKV | ≤ 0.2 |
| GVQT | ≤ 0.2 |
| RNWC | ≤ 0.2 |
| AVGK | ≤ 0.2 |
| QTYA | 0.427 |
| QTGA | 0.466 |
| QMGA | 0.253 |
| QLHA | ≤ 0.2 |
| QTPA | ≤ 0.2 |
| QHHA | 0.238 |
| QWGA | ≤ 0.2 |

| Variant | one-hybrid fitness for binding NBS DNA |
| --- | --- |
| QTLA | 0.329 |
| QSNA | 0.308 |
| QTHA | 0.441 |
| QPNA | ≤ 0.2 |
| QCNA | 0.369 |
| LHCQ | ≤ 0.2 |
| VMLE | ≤ 0.2 |
| LRND | ≤ 0.2 |
| AEHT | ≤ 0.2 |
| QKAA | 0.319 |
| QSCA | ≤ 0.2 |
| QTFA | 0.301 |
| QCSA | 0.302 |
| QDQA | ≤ 0.2 |
| QTAA | 0.44 |
| QTQA | 0.432 |
| QASA | ≤ 0.2 |
| QTSA | 0.397 |
| QTCA | 0.378 |
| QCCA | 0.326 |
| QLQA | 0.204 |
| SFSC | ≤ 0.2 |
| PSTY | ≤ 0.2 |
| KYQS | ≤ 0.2 |
| AEHP | ≤ 0.2 |

| Variant | one-hybrid fitness for binding NBS DNA |
| --- | --- |
| CVMI | ≤ 0.2 |
| VVAR | ≤ 0.2 |
| NSNP | ≤ 0.2 |
| SNRD | ≤ 0.2 |
| YAHR | ≤ 0.2 |
| QTMA | 0.32 |
| QTIA | 0.224 |
| QCAA | 0.393 |
| QAWA | ≤ 0.2 |
| QTKA | 0.708 |
| QTWA | 0.367 |
| QCWA | 0.205 |
| QPAA | ≤ 0.2 |
| QTVA | 0.317 |
| QTRA | 0.712 |
| NTKA | ≤ 0.2 |
| QSAA | 0.273 |
| NGIG | ≤ 0.2 |
| PFPE | ≤ 0.2 |
| GKAT | ≤ 0.2 |
| ATEG | ≤ 0.2 |
| TRRP | ≤ 0.2 |
| HLQN | ≤ 0.2 |
| QTDA | 0.255 |
| QKDA | ≤ 0.2 |

| Variant | one-hybrid fitness for binding NBS DNA |
| --- | --- |
| QKNA | 0.378 |
| QPTA | ≤ 0.2 |
| QLNA | 0.219 |
| QINA | 0.21 |
| QCTA | 0.326 |
| QTTA | 0.399 |
| QTNA | 0.505 |
| ISCK | ≤ 0.2 |
| MLLV | ≤ 0.2 |
| LQRF | ≤ 0.2 |
| HHLI | ≤ 0.2 |
| LHQS | ≤ 0.2 |
| RINR | 0.524 |
| RWNR | 0.436 |
| RSDR | ≤ 0.2 |
| RPNR | ≤ 0.2 |
| RSNH | 0.223 |
| RCNR | 0.586 |
| RFNR | 0.325 |
| RIDR | ≤ 0.2 |
| RWDR | ≤ 0.2 |
| RWYR | ≤ 0.2 |
| RSNR | 0.526 |
| RINH | ≤ 0.2 |
| GSSG | ≤ 0.2 |

| Variant | one-hybrid fitness for binding NBS DNA |
| --- | --- |
| PGTF | ≤ 0.2 |
| LPSK | ≤ 0.2 |
| PGGS | ≤ 0.2 |
| RQIG | ≤ 0.2 |
| MIKI | ≤ 0.2 |
| NGIR | ≤ 0.2 |
| FGEY | ≤ 0.2 |
| RHNN | ≤ 0.2 |
| RHNR | 0.539 |
| RHDR | 0.216 |
| NDST | ≤ 0.2 |
| SAPN | ≤ 0.2 |
| YTYC | ≤ 0.2 |
| NRQR | ≤ 0.2 |
| QRSF | 0.262 |
| DRRR | 0.215 |
| NRRR | 0.251 |
| DRYR | ≤ 0.2 |
| QRQL | 0.255 |
| QRSR | 0.997 |
| QRQR | 0.987 |
| QRSG | 0.339 |
| NRYR | ≤ 0.2 |
| QRRR | 1.1 |
| QRYR | 0.924 |

| Variant | one-hybrid fitness for binding NBS DNA |
| --- | --- |
| RCHV | ≤ 0.2 |
| LHEL | ≤ 0.2 |
| TCPE | ≤ 0.2 |
| KYMS | ≤ 0.2 |
| NRGR | ≤ 0.2 |
| QRGR | 1.04 |
| DRGR | ≤ 0.2 |
| QRCR | 0.981 |
| QRLF | 0.238 |
| QDCR | ≤ 0.2 |
| QRLR | 0.945 |
| QRLQ | 0.327 |
| QRDR | 0.679 |
| DRCR | ≤ 0.2 |
| DAMG | ≤ 0.2 |
| RDCF | ≤ 0.2 |
| SWLF | ≤ 0.2 |
| THYV | ≤ 0.2 |
| EPRD | ≤ 0.2 |
| AGTM | ≤ 0.2 |
| AMGA | ≤ 0.2 |
| NRNR | ≤ 0.2 |
| DRNR | ≤ 0.2 |
| NRHR | ≤ 0.2 |
| DRHR | ≤ 0.2 |

| Variant | one-hybrid fitness for binding NBS DNA |
| --- | --- |
| QRNR | 1.03 |
| QRHR | 1.06 |
| TTSN | ≤ 0.2 |
| DLQW | ≤ 0.2 |
| DYWR | ≤ 0.2 |
| QHFN | ≤ 0.2 |
| QHAR | 0.523 |
| QHFR | 0.408 |
| QHAH | ≤ 0.2 |
| QHAN | ≤ 0.2 |
| QHFS | ≤ 0.2 |
| GISW | ≤ 0.2 |
| ACMF | ≤ 0.2 |
| RFMI | ≤ 0.2 |
| EHLG | ≤ 0.2 |
| SCYH | ≤ 0.2 |
| MRMG | ≤ 0.2 |
| RYLH | ≤ 0.2 |
| RYNP | ≤ 0.2 |
| RYRT | 0.664 |
| RYDT | 0.204 |
| RYLD | ≤ 0.2 |
| RYKT | 0.604 |
| RYPT | ≤ 0.2 |
| RYVT | 0.229 |

| Variant | one-hybrid fitness for binding NBS DNA |
| --- | --- |
| RYYT | 0.349 |
| RYWT | 0.281 |
| RYNT | 0.514 |
| RYLT | 0.366 |
| LHLS | ≤ 0.2 |
| ILDG | ≤ 0.2 |
| GDTF | ≤ 0.2 |
| TMRI | ≤ 0.2 |
| MQPC | ≤ 0.2 |
| MRDI | ≤ 0.2 |
| WQSY | ≤ 0.2 |
| RYCC | ≤ 0.2 |
| RYAT | 0.461 |
| RYCG | ≤ 0.2 |
| RYCT | 0.372 |
| RYAH | ≤ 0.2 |
| RYFT | ≤ 0.2 |
| TALL | ≤ 0.2 |
| HITC | ≤ 0.2 |
| LYGC | ≤ 0.2 |
| QHWT | 0.375 |
| QHWN | ≤ 0.2 |
| QTRT | 0.891 |
| QTYT | 0.572 |
| NTRT | ≤ 0.2 |

| Variant | one-hybrid fitness for binding NBS DNA |
| --- | --- |
| DTRT | ≤ 0.2 |
| QTWT | 0.543 |
| QTWD | ≤ 0.2 |
| QTWH | ≤ 0.2 |
| QHWD | ≤ 0.2 |
| DQMC | ≤ 0.2 |
| HTHS | ≤ 0.2 |
| SPAK | ≤ 0.2 |
| IRFR | ≤ 0.2 |
| WCIR | ≤ 0.2 |
| QTDT | 0.448 |
| QSWT | 0.348 |
| QPWT | ≤ 0.2 |
| QTST | 0.61 |
| QTSF | ≤ 0.2 |
| QTNP | ≤ 0.2 |
| QTSC | 0.214 |
| QTND | 0.227 |
| QTNT | 0.71 |
| QCWT | 0.461 |
| IHPM | ≤ 0.2 |
| MVSY | ≤ 0.2 |
| TTTW | ≤ 0.2 |
| HGWD | ≤ 0.2 |
| LSVE | ≤ 0.2 |

| Variant | one-hybrid fitness for binding NBS DNA |
| --- | --- |
| EWQK | ≤ 0.2 |
| GLRI | ≤ 0.2 |
| TRMF | ≤ 0.2 |
| IGRY | ≤ 0.2 |
| TPVT | 0.375 |
| TCVT | ≤ 0.2 |
| TPVQ | 0.763 |
| TRSQ | ≤ 0.2 |
| TSSQ | 0.493 |
| TPVR | 0.513 |
| TCVR | ≤ 0.2 |
| TTSQ | ≤ 0.2 |
| TPKQ | ≤ 0.2 |
| TPKR | 0.351 |
| TSVQ | ≤ 0.2 |
| TPKT | ≤ 0.2 |
